The target of assay [1] is Progesterone receptor (Homo sapiens) (UniProt P06401). Briefly: qHTS assay to identify small molecule agonists of the progesterone receptor (PR) signaling pathway (AID 1346784; calls by dose curve; further: nearly all actives have a fitted effect of over 30% in size). The method in brief:
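PR-UAS-bla HEK 293T cells (beta-lactamase reporter under UAS) in 2% charcoal-stripped FBS, dosed with 23 nL compound after 6 hr, incubated 16hr at 37C. LiveBLAzer B/G FRET substrate added, fluorescence read after 2 hours.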
(In general: qHTS replaces the single test concentration by a dilution series.)

For assay [2] the target is unchanged. Briefly: qHTS assay to identify small molecule antagonists of the progesterone receptor (PR) signaling pathway (AID 1346795; active means well fitted inhibition curve with a large enough effect in the signal ratio in the repeat runs, not every such curve was filed as active; the % refers to the signal ratio). Summed up: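 PR-UAS-bla HEK293T cells with beta-lactamase reporter under UAS control, in 2% charcoal-stripped FBS, treated with compounds plus 1 nM promegestone (R5020, final) for 16 hr at 37C. Read-out: FRET beta-lactamase substrate fluorescence after 2 hr at room temperature.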

Assay [3] in a line: qHTS assay to identify small molecule antagonists of the progesterone receptor (PR) signaling pathway - cell viability counter screen (AID 1346798). Further: series mostly up to about 92 µM; nearly all actives have a fitted effect of over 50% in size. Summed up:
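PR-UAS-bla HEK293T cells, 3,000/well in 2% charcoal-stripped FBS medium, dosed with compounds plus R5020 agonist and incubated 16 h at 37C. Viability then measured in the same wells by CellTiter-Glo luminescence after 30 min at RT.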

Assay [4] is described as follows: qHTS assay to identify small molecule agonists of the progesterone receptor (PR) signaling pathway - cell viability counter screen (AID 1346799; calls by dose curve; further: nearly all actives have a fitted effect of over 45% in size). The method in brief:
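Counter screen in the PR-UAS-bla HEK293T wells (2% charcoal-stripped FBS, 16 h compound exposure at 37 C) after the bla read. CellTiter-Glo added, 30 min at room temperature, luminescence read as cell viability.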

Assay [5] is described as follows: qHTS assay to identify small molecule antagonists of the TGF-beta/Smad signaling pathway - cell viability counter screen (AID 1346824). Further: nearly all actives have a fitted effect of over 50% in size. The method in brief:
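SBE-bla HEK 293T cells were plated overnight at 37 C, then given compounds in DMSO plus TGF-beta1 (added as 0.25 ng/mL solution) for 5 hr. After the bla read, CellTiter-Glo was added to the same wells and luminescence read after 30 min at room temperature.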

Assay [6] is described as follows: qHTS assay to identify small molecule agonists of the TGF-beta/Smad signaling pathway - cell viability counter screen (AID 1346829). Further: top concentration of the series differs between compounds; nearly all actives have a fitted effect of over 45% in size. The method in brief:
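HEK 293T SBE-bla line, 5 hr compound exposure at 37 C, multiplexed CellTiter-Glo viability read by luminescence.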

Assay [7] in a line: qHTS assay to identify small molecule agonists of the TGF-beta/Smad signaling pathway (AID 1346859; active means well fitted activation curve with a large enough effect in the signal ratio in the repeat runs, not every such curve was filed as active; the % refers to the signal ratio; further: series mostly up to about 77 µM). Summed up: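 SBE-bla HEK293T cells plated overnight, then compound exposure for 5 h at 37 C. Beta-lactamase reporter read with LiveBLAzer B/G FRET substrate after 2 h at room temperature, fluorescence at 405 nm excitation, 460/530 nm emission.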
Assay [8] addresses Thyrotropin-releasing hormone receptor (Homo sapiens) (UniProt P34981). Briefly: qHTS assay to identify small molecule antagonists of the thyrotropin-releasing hormone receptor (TRHR) signaling pathway (AID 1346877; active means well fitted inhibition curve with a large enough effect in the repeat runs, not every such curve was filed as active; further: series mostly up to about 51 µM). Summed up:
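Kinetic fluorescence (3 min, 1 s resolution) following stimulation with TRH at 1 nM final; HEK293 cells bearing human TRHR; 5 min compound preincubation at RT; concentration-response over 15 points, triplicates.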

Assay [9] has the same target. Briefly: qHTS assay to identify small molecule agonists of the thyrotropin-releasing hormone receptor (TRHR) signaling pathway (AID 1346891; calls by dose curve; further: series mostly up to about 58 µM). The method in brief: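 HEK293 cells expressing TRHR plated 18 h at 37 C/5% CO2, calcium dye-loaded 2 h at 37 C, then compound added (agonist mode); kinetic calcium fluorescence read 3 min at 1 s intervals; 15 concentrations in triplicate.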

A short description of assay [10]: Human pregnane X receptor (PXR) small molecule agonists, qHTS cell viability counter screen (AID 1346977). Further: nearly all actives have a fitted effect of over 50% in size. The method in brief: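 PXR-Luc HepG2 cells (2,000/well, 5% charcoal-stripped FBS) preincubated 5 hr, then exposed to compounds 24 hr at 37 C. Viability read in the same wells by CellTiter-Fluor fluorescence, reagent added at 23 hr, 1 hr incubation.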
The nature of assay [11]: Caspase-3/7 induction in HepG2 cells by small molecules, qHTS assay (AID 1346978). Further: nearly all actives have a fitted effect of over 15% in size. The method in brief:
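Wild-type HepG2 cells (2,000/well) were settled 5 h at 37 C, 5% CO2, then exposed to compounds in DMSO for 17 h. Caspase-3/7 activity was read by luminescence 30 min after adding Caspase-Glo 3/7 reagent at room temperature.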

Assay [12] in a line: Caspase-3/7 induction in CHO-K1 cells by small molecules, qHTS cell viability counter screen (AID 1346979). Further: nearly all actives have a fitted effect of over 35% in size. The method in brief:
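Wild-type CHO-K1 cells (1,500/well) treated with compound after 5 h plating; after 16 h at 37C, viability read as CellTiter-Fluor fluorescence following 1 h reagent incubation, in the same wells as the caspase read.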

Assay [13] is described as follows: Caspase-3/7 induction in CHO-K1 cells by small molecules, qHTS assay (AID 1346980). Further: nearly all actives have a fitted effect of over 15% in size. Summed up: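 Wild-type cells were seeded at 1,500 per well and settled 5 hr at 37 C, 5% CO2, then exposed to DMSO-dissolved compounds for 17 hr. Caspase-Glo 3/7 reagent was added, and luminescence was read after 30min at room temperature.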
Assay [14] can be described thus: Caspase-3/7 induction in HepG2 cells by small molecules, qHTS cell viability counter screen (AID 1346981). Further: series mostly up to about 92 µM; nearly all actives have a fitted effect of over 30% in size. The method in brief:
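In this quantitative HTS counter screen, compounds delivered in DMSO were left on unmodified HepG2 cells for 16 hr at 37 C. Viability was then determined fluorometrically with CellTiter-Fluor, in parallel with caspase-3/7 induction in the same wells.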

For assay [15], the target named is Nuclear receptor subfamily 1 group I member 2 (Homo sapiens) (UniProt O75469). Briefly: Human pregnane X receptor (PXR) small molecule agonists, qHTS assay (AID 1346982). Further: nearly all actives have a fitted effect of over 35% in size. The method in brief: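 Reporter HepG2 cells expressing PXR-Luc are cultured in charcoal-stripped FBS (5%), treated with compounds for 24 hr at 37 C, and assayed by ONE-Glo luminescence after 30 min at room temperature.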

Assay [16] has as its target Cytochrome P450 2D6 (Homo sapiens) (UniProt P10635). Briefly: Cytochrome P450 Family 2 Subfamily D Member 6 (CYP2D6) small molecule antagonists: luciferase reporter qHTS assay (AID 1671196). Further: nearly all actives have a fitted effect of over 50% in size. Further: potency means the concentration at half of the fitted maximal effect. The method in brief:
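Test chemicals meet CYP2D6 plus proluciferin substrate (10 min, RT); NADPH regenerating solution then drives turnover for 1 h. Detection reagent halts the reaction; luminescence measured after 20 min.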
A general note: A reporter such as luciferase makes a cellular process visible.

In assay [17] the target is Cytochrome P450 2C19 (Homo sapiens) (UniProt P33261). Briefly: Cytochrome P450 Family 2 Subfamily C Member 19 (CYP2C19) small molecule antagonists: luciferase reporter qHTS assay (AID 1671197). Further: series mostly up to about 120 µM; nearly all actives have a fitted effect of over 65% in size. The method in brief: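 First, compounds are pinned into enzyme-substrate mix and held 10 min at room temperature. Second, NADPH regeneration solution is added and plates incubate 1 h at 37C. Third, detection reagent is added and luminescence read after 20 min.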

For assay [18], the target named is Nuclear receptor subfamily 1 group I member 2 (Rattus norvegicus) (UniProt Q9R1A7). Briefly: Rat pregnane X receptor (rPXR) activation by small molecules, qHTS assay (AID 1346983). Further: nearly all actives have a fitted effect of over 20% in size. To be noted: rPXR luciferase reporter cells, One-Glo luminescence, 24 h; hits give high values. The method in brief:
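Cell-based rPXR luciferase reporter assay, 2,000 cells per well, rested 5hr at 37 C before compound addition in DMSO, then 24 hr at 37 C. One-Glo reagent was added and luminescence read after 30 min at room temperature.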

For assay [19], the target named is Nuclear receptor subfamily 1 group I member 2 (Homo sapiens) (UniProt O75469). Briefly: CYP3A4 induction through human pregnane X receptor (PXR) by small molecules, qHTS assay (AID 1346984). Further: nearly all actives have a fitted effect of over 40% in size. The method in brief:
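Induction measured in HepG2-based DPX-2 cells co-expressing human PXR and a CYP3A4 promoter-driven luciferase. After a 24-hour compound exposure, cells received CYP3A4 luciferin substrate at 3uM final for 3 hours, and light output was then recorded.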

Assay [20] has the same target. Briefly: Human pregnane X receptor (PXR) activation by small molecules, qHTS assay (AID 1346985). Further: nearly all actives have a fitted effect of over 40% in size. The method in brief: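 DPX-2 cells (HepG2 co-transfected with a PXR response element and a CYP3A4-promoter luciferase construct) were seeded at 2,000 per well, rested 5 hr at 37C, then exposed to DMSO-dissolved compounds for 24 hr. Activation was read as luciferase luminescence.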

Molecules are shown by their SMILES. A number with no mark means an inactive call. Results filed as inconclusive are left out. The source made the active and inactive calls. Unless noted, the call rests on the fitted dose curve; in most records, active means well fitted curve in the direction sought with a large enough effect in the repeat runs; inconclusive means weak or mixed curves; inactive means no such curve, though single readings can be large; an effect the other way counts as inactive or inconclusive.
On the % scale 0 is the no-effect control and ±100 the full control effect.

Chain of Thyrotropin-releasing hormone receptor (Homo sapiens) (P34981 whole entry, looked up): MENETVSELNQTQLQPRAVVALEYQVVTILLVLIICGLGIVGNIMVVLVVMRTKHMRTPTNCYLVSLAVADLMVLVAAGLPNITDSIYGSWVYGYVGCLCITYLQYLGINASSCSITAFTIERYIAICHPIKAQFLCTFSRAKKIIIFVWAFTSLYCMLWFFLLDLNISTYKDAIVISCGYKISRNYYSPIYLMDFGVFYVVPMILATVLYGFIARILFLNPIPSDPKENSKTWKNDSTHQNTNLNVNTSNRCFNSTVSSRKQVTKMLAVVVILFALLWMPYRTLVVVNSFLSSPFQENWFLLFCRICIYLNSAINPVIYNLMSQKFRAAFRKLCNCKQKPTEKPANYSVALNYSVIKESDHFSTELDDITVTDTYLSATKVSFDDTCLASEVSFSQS
Chain of Cytochrome P450 2D6 (Homo sapiens) (P10635 whole entry, looked up): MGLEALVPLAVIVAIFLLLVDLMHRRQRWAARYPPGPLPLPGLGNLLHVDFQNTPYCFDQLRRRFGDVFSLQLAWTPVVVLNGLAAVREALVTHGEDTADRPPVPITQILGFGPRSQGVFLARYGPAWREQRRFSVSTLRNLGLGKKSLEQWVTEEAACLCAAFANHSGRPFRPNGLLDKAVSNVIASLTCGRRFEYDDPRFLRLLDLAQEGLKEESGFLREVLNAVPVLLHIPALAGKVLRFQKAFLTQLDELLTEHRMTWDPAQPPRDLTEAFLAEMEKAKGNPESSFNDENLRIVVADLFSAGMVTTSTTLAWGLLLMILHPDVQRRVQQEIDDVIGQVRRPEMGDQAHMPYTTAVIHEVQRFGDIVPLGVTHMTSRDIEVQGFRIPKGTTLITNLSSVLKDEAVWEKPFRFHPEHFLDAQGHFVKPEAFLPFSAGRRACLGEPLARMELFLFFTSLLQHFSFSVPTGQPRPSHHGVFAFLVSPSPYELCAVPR
Chain of Nuclear receptor subfamily 1 group I member 2 (Homo sapiens) (O75469 whole entry, looked up): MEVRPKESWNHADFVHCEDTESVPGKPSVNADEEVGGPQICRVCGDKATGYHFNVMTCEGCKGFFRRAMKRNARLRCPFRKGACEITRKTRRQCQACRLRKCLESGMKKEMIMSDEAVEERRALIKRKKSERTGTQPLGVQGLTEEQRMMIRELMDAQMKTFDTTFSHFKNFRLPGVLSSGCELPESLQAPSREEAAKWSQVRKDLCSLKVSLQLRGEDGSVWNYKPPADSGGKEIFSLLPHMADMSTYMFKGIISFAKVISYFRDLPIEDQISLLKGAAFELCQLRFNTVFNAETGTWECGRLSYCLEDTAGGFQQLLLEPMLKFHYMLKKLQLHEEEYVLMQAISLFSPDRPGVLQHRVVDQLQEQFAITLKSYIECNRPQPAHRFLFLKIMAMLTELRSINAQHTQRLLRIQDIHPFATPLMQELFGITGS
Chain of Progesterone receptor (Homo sapiens) (P06401 whole entry, looked up): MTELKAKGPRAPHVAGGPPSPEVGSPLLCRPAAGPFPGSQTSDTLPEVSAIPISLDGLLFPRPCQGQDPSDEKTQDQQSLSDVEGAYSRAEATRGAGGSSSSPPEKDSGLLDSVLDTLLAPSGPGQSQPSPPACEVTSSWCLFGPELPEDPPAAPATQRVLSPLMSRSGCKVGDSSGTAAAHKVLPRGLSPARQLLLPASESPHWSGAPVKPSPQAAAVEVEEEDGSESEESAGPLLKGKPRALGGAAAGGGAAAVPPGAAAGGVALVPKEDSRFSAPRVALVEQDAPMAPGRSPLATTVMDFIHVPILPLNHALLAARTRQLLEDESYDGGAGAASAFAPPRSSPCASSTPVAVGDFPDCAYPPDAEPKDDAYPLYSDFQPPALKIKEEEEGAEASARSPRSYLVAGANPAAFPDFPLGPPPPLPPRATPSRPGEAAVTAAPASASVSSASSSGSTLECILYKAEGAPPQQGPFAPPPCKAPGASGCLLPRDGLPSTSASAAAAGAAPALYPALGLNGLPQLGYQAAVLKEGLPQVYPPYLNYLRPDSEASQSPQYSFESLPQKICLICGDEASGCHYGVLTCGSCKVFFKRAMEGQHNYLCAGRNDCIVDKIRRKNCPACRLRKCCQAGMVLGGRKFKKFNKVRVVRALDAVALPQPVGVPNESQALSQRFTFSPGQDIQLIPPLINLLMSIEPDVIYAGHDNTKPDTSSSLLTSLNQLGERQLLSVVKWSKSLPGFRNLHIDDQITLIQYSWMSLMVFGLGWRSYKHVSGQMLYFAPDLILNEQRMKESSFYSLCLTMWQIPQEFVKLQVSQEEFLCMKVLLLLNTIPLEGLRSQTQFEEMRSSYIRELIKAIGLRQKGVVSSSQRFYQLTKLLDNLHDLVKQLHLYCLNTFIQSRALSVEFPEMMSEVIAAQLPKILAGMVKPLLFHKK
Chain of Cytochrome P450 2C19 (Homo sapiens) (P33261 whole entry, looked up): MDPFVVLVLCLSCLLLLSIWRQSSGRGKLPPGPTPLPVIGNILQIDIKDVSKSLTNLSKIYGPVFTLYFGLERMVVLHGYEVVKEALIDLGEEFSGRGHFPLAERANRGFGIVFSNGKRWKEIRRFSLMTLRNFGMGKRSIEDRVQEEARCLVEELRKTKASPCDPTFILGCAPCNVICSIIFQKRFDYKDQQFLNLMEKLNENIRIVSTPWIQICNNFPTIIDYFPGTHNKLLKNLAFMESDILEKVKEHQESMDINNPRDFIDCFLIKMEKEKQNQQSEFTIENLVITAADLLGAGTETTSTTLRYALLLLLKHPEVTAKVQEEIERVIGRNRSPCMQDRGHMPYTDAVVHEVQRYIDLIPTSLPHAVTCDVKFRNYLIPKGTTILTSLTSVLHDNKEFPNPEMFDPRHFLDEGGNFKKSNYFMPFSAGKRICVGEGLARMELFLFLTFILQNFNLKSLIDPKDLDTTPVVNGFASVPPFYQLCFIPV
Chain of Nuclear receptor subfamily 1 group I member 2 (Rattus norvegicus) (Q9R1A7 whole entry, looked up): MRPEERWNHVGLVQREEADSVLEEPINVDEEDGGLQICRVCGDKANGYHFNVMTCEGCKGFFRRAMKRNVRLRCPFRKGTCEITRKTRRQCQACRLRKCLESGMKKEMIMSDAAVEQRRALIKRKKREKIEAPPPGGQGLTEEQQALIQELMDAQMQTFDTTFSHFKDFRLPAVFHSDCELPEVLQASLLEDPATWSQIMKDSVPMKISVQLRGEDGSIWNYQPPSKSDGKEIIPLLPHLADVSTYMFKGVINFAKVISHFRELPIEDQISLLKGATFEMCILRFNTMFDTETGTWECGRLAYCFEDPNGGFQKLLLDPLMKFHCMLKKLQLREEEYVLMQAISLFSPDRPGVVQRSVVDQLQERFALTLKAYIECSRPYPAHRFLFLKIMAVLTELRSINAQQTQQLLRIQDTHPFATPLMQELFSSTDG

With `CN1C(=O)N(C)C(O)C1O` (stereo not given), the Potency result in assay [1], in assay [2], in assay [3], in [4], in [5] and in assay [10] was “inactive” in each case. The Potency entry in assay [11], in [12], in assay [14], in [15], in assay [16] and in assay [17] was “inactive” in each case. Moreover, the compound was classed as inactive in assay [6], in [7], in assay [8], in assay [9] and in [13].
For `O=c1cc(CO)occ1O`, the Potency entry in assay [1], in [2], in assay [3], in assay [4], in [5] and in assay [10] was “inactive” each time. For the same compound, the Potency entry in assay [11], in assay [12], in [14], in assay [15], in [16] and in assay [17] was “inactive” in each case. Besides, the outcome in [6], in assay [7], in assay [8], in assay [9] and in assay [13] was inactive.
Turning to `CC(C)c1cc2c(cc1S(=O)(=O)O)[C@@]1(C)CCC[C@@](C)(C(=O)O)[C@@H]1CC2`, the Potency entry in [1], in [2], in assay [3], in [4], in assay [5] and in [10] was “inactive” in each case. Moreover, the Potency result in assay [11], in [12], in assay [14], in assay [15], in assay [19] and in [20] was “inactive” in each case. Moreover, the Potency entry in [16] and in assay [17] was “inactive” each time. Besides, the compound was called inactive in assay [6], in [7], in assay [8], in [9] and in assay [13]. The max activation in [18] was 2.4%.
In the case of `O=C1CC2CC1C1CCCC21` (stereo not given), the Potency result in [1], in assay [2], in [3], in [4], in [5] and in assay [10] was “inactive” in each case. For the same compound, the Potency entry in [11], in [12], in [14], in assay [16] and in assay [17] was “inactive” in each case. Further, the result in assay [6], in assay [7], in assay [8], in [9] and in [13] was inactive.
`CO[Si](CCCOCC1CO1)(OC)OC` (stereo not given): the Potency entry in assay [1], in [2], in assay [3], in [4], in assay [5] and in [10] was “inactive” in each case. Besides, the Potency entry in [11], in assay [12], in assay [14], in assay [15], in [16] and in assay [17] was “inactive” in each case. Moreover, the outcome in assay [6], in assay [7], in assay [8], in assay [9] and in assay [13] was inactive.
Regarding `CCCCCCCCS(=O)(=O)Cl`, the Potency result in assay [1], in assay [2], in assay [3], in assay [4], in assay [5] and in assay [10] was “inactive” each time. The Potency result in [11], in assay [12], in [14], in assay [15] and in [17] was “inactive” each time. Further, the compound was called inactive in assay [6], in assay [7], in [8], in [9] and in assay [13].
As to `CCN1CCC[C@H]1CNC(=O)c1cc(S(N)(=O)=O)ccc1OC`, the Potency result in [1], in assay [2], in assay [3], in assay [4], in assay [5] and in [10] was “inactive” throughout. In addition, the Potency entry in assay [11], in assay [12], in [14] and in assay [17] was “inactive” throughout. The call in assay [6], in [7], in assay [8], in assay [9] and in assay [13] was inactive. Further, the max activation in assay [18] is -2.59%. Moreover, in assay [16], the Potency was 15.5 µM (active).

The record behind these values is PubChem BioAssay (Tox21).
